This is an account of results in ChEMBL document CHEMBL3988442, “University of Dundee, Small-Polar-MMV Screening Library” (2021).

In the experiment the test system is Leishmania donovani. The experiment is described as follows: Leishmania intramacrophage assay. It counts as functional, organism-based. More on the design: scale not given: in the data most compounds retested in dose-response had high values.

Structures are written as SMILES. Among all 69,000 compounds or so, about 1,000 (1.4%) showed an effect of 50% or more. Many of the other results were omitted from the sample, so strong results are more common in it than they were.

With `Cc1noc(C2CCCN(C(=O)CCCNc3ncccn3)C2)n1` (stereo not given), where the note is “30 µM”, the “Percent Effect” value is -32%. Take `CN(CC(=O)N1CCN(c2ncccn2)CC1)c1ccc(Cl)cn1`: under “30 µM, 30.03 µM”, the “Percent Effect” value is on record as 26.44%. Consider `O=C(O)c1ccccc1C1CCN(Cc2ccc(-c3cc[nH]n3)o2)C1` (stereo not given), for which, for the setting “30.3 µM, […]”, the “Percent Effect” value is reported as 8.649%. Still for that read-out and setting: in the case of `O=C(O)c1ccc(C2CCCN(Cc3ccc(-c4cc[nH]n4)o3)C2)cc1` (stereo not given) it was 54.21%; in that of `O=C(O)c1ccc(CC2CCN(Cc3ccc(-c4cc[nH]n4)o3)C2)cc1` (stereo not given), -33.6%. On the same count and under the same terms, in the case of `CNC(=O)CNC(=O)Nc1ccc(Br)c(F)c1` it was -0.911%. The same measure, in the same setting: with `CCOc1ccc2ccccc2c1CNCC1CCNCC1.Cl.Cl` the figure was 87.01%; with `CCOc1ccc2ccccc2c1CNCC1CCS(=O)(=O)C1.Cl` (stereo not given), -4.478%; with `COc1ccc2ccccc2c1CNCC1CCS(=O)(=O)C1.Cl` (stereo not given), -2.378%. As to `CN(C)C(=O)COC1COC2(CCN(S(C)(=O)=O)CC2)C1` (stereo not given), the “Percent Effect” value (30 µM, 30.03 µM) was 8.131%. As to `COc1ccc(-c2noc([C@@H](C)NS(=O)(=O)CC(C)C)c2C(=O)O)cc1`, the “Percent Effect” value (30.3 µM, […]) was determined as 14.82%. On to `OCc1ccncc1NCc1cnc(-c2ccccn2)s1`, for which the “Percent Effect” value (30.3 µM, […]) is recorded as 26.01%. Same read-out and setting: in the case of `Cc1nn(CC(=O)NCCc2ccncc2)c(=O)n1Cc1ccccc1` it was 4.169%; in that of `C=C(C)COc1cccc(CNCCc2nc(N)cc(O)n2)c1`, 10.98%; in that of `CCOCc1ccc(NC(=O)N2CCOC3(CCC3)C2)cc1`, -4.354%. Still for that read-out and setting: with `Cc1ccc(C(=O)O)cc1CNC(=O)CN1CC(C)(C)[C@@](C)(O)C1` the figure was 14.97%. For the molecule `Cc1ccc(C(=O)O)cc1CNC(=O)CN1CC[C@](C)(O)C(C)(C)C1`, the “Percent Effect” value (30.3 µM, […]) was 62.04%. Still for that read-out and setting: with `CC1(C)CN(CC(=O)NCc2ccccc2F)C[C@]1(C)O` the figure was 15.59%; with `Cn1ccnc1Sc1ccc(S(N)(=O)=O)cn1`, -16.43%. For `CN1CCN(S(=O)(=O)c2ccc(Sc3nccn3C)nc2)CC1`, the “Percent Effect” value (30.3 µM, […]) is listed as 0.3902%. Same read-out and setting: in the case of `Cl.Cn1ccnc1Sc1ccc(N)cn1` it was 50.34%; in that of `COC(=O)CC1C(=O)NCCN1c1nc2c(s1)c(C)nn2C` (stereo not given), 6.396%.

With `COc1ccc2c(O)c(NC(=O)NCC3CC3)cnc2c1`, the “Percent Effect” value (30 µM, 30.03 µM) is recorded as -30.24%.

For the molecule `Cl.O=C1CC2(CCNCC2)C(=O)N1Cc1ccc(F)cc1`, the “Percent Effect” value (30.3 µM, […]) came to 26.47%. On the same count and under the same terms, with `CC(C)c1ccc(CN2C(=O)C3(CCNCC3)Nc3ccccc32)cc1` the figure was 100.4%; with `C=Cc1ccc(CN2CCCC3(CNC(=O)c4ccccc4O3)C2)cc1` (stereo not given), -7.721%. `NC(=O)c1ccc(CN2C(=O)C3(CCNCC3)Nc3ccccc32)cc1`: where the note is “30.3 µM, […]”, the “Percent Effect” value is recorded as 29.82%. Same read-out and setting: in the case of `C=Cc1ccc(CN2C(=O)C3(CCNCC3)Nc3ccccc32)cc1` it was 98.05%; in that of `N#Cc1cccc(CN2C(=O)C3(CCNCC3)Nc3ccccc32)c1`, 37.63%; in that of `O=C(O)C(F)(F)F.O=S(=O)(N[C@@H]1CCO[C@]2(CCN(CC3CCOCC3)C2)C1)C1CC1`, 12.64%. For `Cn1cccc1C(=O)NCc1cn2c(n1)CN(Cc1cccnc1)CC2.O=C(O)C(F)(F)F.O=C(O)C(F)(F)F`, where the note is “30.3 µM, […]”, the “Percent Effect” value stood at 5.106%. The same measure, in the same setting: in the case of `Cn1cccc1C(=O)NCc1cn2c(n1)CN(Cc1ccccn1)CC2.O=C(O)C(F)(F)F.O=C(O)C(F)(F)F` it was 52.64%.

Take `Cn1cc(C(=O)NCc2cn3c(n2)CN(Cc2ccccn2)CC3)cn1.O=C(O)C(F)(F)F.O=C(O)C(F)(F)F`: the “Percent Effect” value (30 µM, 30.03 µM) is 26.85%.

Take `O=C(c1cccc2[nH]ccc12)N1CCC2(CCOC2)C1` (stereo not given): the “Percent Effect” value (30.3 µM, […]) was found to be 24.57%. Consider `Cc1cnc(N2CCOCC3(CCN(c4ccccn4)C3)C2)nc1.O=C(O)C(F)(F)F.O=C(O)C(F)(F)F` (stereo not given), for which the “Percent Effect” value (30.3 µM, […]) was -8.514%. Take `CCc1c(C)sc2nc3n(CCN4CCCCC4)nc(SC)n3c(=O)c12`: the “Percent Effect” value (30.3 µM, […]) was determined as 50.52%. Still for that read-out and setting: in the case of `CCc1c(C)sc2nc3n(CCN4CCOCC4)nc(SC)n3c(=O)c12` it was 9.764%. On the same count and under the same terms, with `CCc1c(C)sc2nc3n(CCN(C)C)nc(SC)n3c(=O)c12` the figure was 24.34%. Regarding `CCn1cc(Br)c(C(=O)NCc2cccnc2)n1`, under “30 µM, 30.03 µM”, the “Percent Effect” value was determined as 0.8694%. With `N#Cc1cnc(N2CCC3(CC2)OCCO3)nc1N`, the “Percent Effect” value (30.3 µM, […]) was determined as 39.63%. As for `O=C1NCCN1C1CCN(Cc2nc(-c3ccsc3)no2)CC1`, the “Percent Effect” value (30 µM) stood at 51.47%. As to `O=C1NCCN1C1CCN(Cc2nc(-c3ccoc3)no2)CC1`, under “30 µM, 30.03 µM”, the “Percent Effect” value worked out at 14.49%. For the molecule `O=C1NCCN1C1CCN(Cc2nc(-c3ccccc3)no2)CC1`, under “30 µM”, the “Percent Effect” value stood at 51.92%. Take `Cc1cccc(-c2noc(CN3CCC(N4CCNC4=O)CC3)n2)c1`: the “Percent Effect” value (30 µM, 30.03 µM) is reported as 37%. In the case of `Cc1ccc(-c2noc(CN3CCC(N4CCNC4=O)CC3)n2)cc1`, the “Percent Effect” value (30 µM) was determined as 33.86%. On the same count and under the same terms, in the case of `Cc1ccccc1-c1noc(CN2CCC(N3CCNC3=O)CC2)n1` it was 45.33%.

Consider `NC(=O)C1CCCN1C(=O)c1cccc2c1OCO2` (stereo not given), for which the “Percent Effect” value (30.3 µM, […]) is given as -0.4744%. As to `CCC(NC(=O)C1CC1)c1ccccc1OCC(=O)N1CCCC1` (stereo not given), for the setting “30 µM”, the “Percent Effect” value is listed as -1.247%. For `CNC(=O)C1CN(C)CCN(C(=O)CCn2nnc3ccccc32)C1` (stereo not given), the “Percent Effect” value (30.3 µM, […]) is reported as 12.96%.

Turning to `CN(C)c1ccc(C2CC(=O)Nc3c2cnn3Cc2ccco2)cc1` (stereo not given), the “Percent Effect” value (30.3 µM, […]) is on record as 7.757%.
